Assay results from the supplement of paper PMC11219838.
A number with no mark means an inactive call.

What follows are compounds tested on Meloidogyne hapla J2 (assay: proportion of mobile M. hapla J2 relative to DMSO control (fraction of DMSO control); higher = more viable, less nematicidal, active = 0.7 or less). Settings: 60 µM; 5 days; temperature: 20 °C.
In short: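 Two biological replicates were run and averaged, each on 96-well plates in which about 25 M. hapla J2 sat in distilled water per well. Compound was pinned in to give 60 µM final and 0.6% v/v DMSO, and the sealed plates were shaken at 200 rpm and 20 °C for 5 days before 2 µL 1 M NaOH was added. Mobility was scored microscopically and divided by the mean from the plate's DMSO-only wells, of which there were eight.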

SMILES | proportion of mobile M. hapla J2
Fc1ccc(CSc2nnc(-c3ccccn3)o2)cc1 | 0.846
Cc1ccc(SCc2nc(-c3cccnc3)no2)cc1 | 1.1
O=C(CSc1nnc(-c2ccccc2Cl)o1)Nc1ccc(Br)cn1 | 0.851
Clc1cccc(-c2nc(-c3ccccc3Cl)no2)c1 | 0.991
Cc1ccc(NC(=O)CSc2nnc(-c3ccc(C(C)(C)C)cc3)o2)c(C)c1 | 0.766
COc1ccc(-c2nnc(SCC(=O)N3CC(C)CC(C)C3)o2)cc1 (stereo unspecified) | 1.05
COC(=O)c1ccc(Cl)c(NC(=O)CSc2nnc(-c3ccc(Cl)cc3)o2)c1 | 0.77
CCOc1ccccc1-c1nnc(SCC(=O)N2CCC(C)CC2)o1 | 0.856
Cc1ccc(C(=O)Nc2ccccc2-c2nc(-c3ccncc3)no2)cc1C | 1.06
COc1ccccc1NC(=O)c1ccccc1-c1nc(-c2ccc(Cl)cc2)no1 | 0.78
Cc1ccc(-c2noc(COc3ccc(Cl)cc3)n2)cc1 | 1.02
c1cc(-c2noc(C34CC5CC(CC(C5)C3)C4)n2)ccn1 | 0.941
Brc1ccc(-c2noc(CSc3ccccc3)n2)cc1 | 1.09
CC(Oc1ccccc1)c1nc(-c2cccnc2)no1 (stereo unspecified) | 1.06
Cc1cc(OCc2nc(-c3ccncc3)no2)ccc1Cl | 0.921
COc1ccc(-c2nnc(SCC(=O)N(C)c3ccccc3)o2)cc1 | 1.05
O=C(c1ccccc1-c1nc(-c2ccc(Cl)cc2)no1)N1CCCCC1 | 0.941
COc1cccc(OCc2nc(-c3cccc(C)c3)no2)c1 | 0.866
Cc1ccccc1CSc1nnc(-c2ccncc2)o1 | 0.754

SMILES | proportion of mobile M. hapla J2
O=C(Nc1ccccc1-c1nc(-c2cccnc2)no1)c1cccs1 | 1.02
Cc1cnnn1-c1ccc(-c2nc(-c3ccc(Cl)cc3)no2)cc1 | 0.963
O=C(CSc1nnc(-c2ccncc2)o1)Nc1cc(Cl)cc(Cl)c1 | 0.948
CCOc1cc(-c2nc(-c3cc4ccccc4nc3OC)no2)cc(OCC)c1OCC | 1.04
Cc1cccc(-c2noc(COc3ccc(C)c(C)c3)n2)c1 | 1.04
CCC(=O)Nc1ccccc1-c1nc(-c2cccnc2)no1 | 1.02
COc1cccc(NC(=O)c2ccccc2-c2nc(-c3ccccc3Cl)no2)c1 | 0.918
O=C(Nc1ccc(-c2noc(-c3ccc(F)cc3)n2)cc1)c1ccc(Br)o1 | 0.972
CCN(C(=O)CSc1nnc(-c2ccncc2)o1)c1ccccc1 | 0.965
Clc1ccc(OCc2nc(-c3ccc4c(c3)OCO4)no2)cc1 | 0.932
FC(F)(F)c1cccc(-c2noc(-c3cccs3)n2)c1 | 0.893
COc1cccc(CSc2nnc(-c3ccco3)n2C)c1 | 0.965
Cc1ccccc1-c1nnc(SCC(=O)Nc2cc(C(F)(F)F)ccc2N2CCOCC2)o1 | 0.934
Cc1ccc(-c2noc(CSc3nc4ccccc4[nH]3)n2)cc1 | 1.05
Cc1ccccc1OCc1nc(-c2ccc(NC(=O)c3ccc(Br)o3)cc2)no1 | 0.726
COc1ccc(-c2noc(COc3ccccc3)n2)cc1 | 1.02
CCc1cccc(CC)c1NC(=O)CSc1nnc(-c2ccccc2OC)o1 | 0.758
Cc1ccc(-c2nnc(SCc3c(C)cc(C)cc3C)o2)cc1 | 0.926
Clc1ccc(CSc2nnc(-c3ccccn3)o2)cc1 | 0.835

What follows are compounds tested on Caenorhabditis elegans dauer (daf-2(e1370)) (assay: proportion of mobile C. elegans dauer larvae relative to DMSO control (fraction of DMSO control); higher = more viable, less nematicidal, active = 0.63 or less; extreme values may be limits of the assay). Settings: 60 µM; 5 days; temperature: 20 °C.
In short: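 Synchronized C. elegans larvae were kept for 48 h at 25 °C on MYOB plates seeded with E. coli OP50 to induce dauer formation, and roughly 20 dauers were transferred into each well of a 96-well plate containing liquid NGM. Compound was pinned in to a final concentration of 60 µM with 0.6% v/v DMSO, and the sealed plates were shaken at 200 rpm for 5 days at 20 °C. The fraction of mobile worms was scored under a dissection microscope against DMSO-only wells and averaged across two biological replicates.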

SMILES | proportion of mobile C. elegans dauer larvae
Fc1ccc(CSc2nnc(-c3ccccn3)o2)cc1 | 1
Cc1ccc(SCc2nc(-c3cccnc3)no2)cc1 | 0.75
O=C(CSc1nnc(-c2ccccc2Cl)o1)Nc1ccc(Br)cn1 | 1
Clc1cccc(-c2nc(-c3ccccc3Cl)no2)c1 | 1
Cc1ccc(NC(=O)CSc2nnc(-c3ccc(C(C)(C)C)cc3)o2)c(C)c1 | 1
COc1ccc(-c2nnc(SCC(=O)N3CC(C)CC(C)C3)o2)cc1 (stereo unspecified) | 1
COC(=O)c1ccc(Cl)c(NC(=O)CSc2nnc(-c3ccc(Cl)cc3)o2)c1 | 1
CCOc1ccccc1-c1nnc(SCC(=O)N2CCC(C)CC2)o1 | 1
Cc1ccc(C(=O)Nc2ccccc2-c2nc(-c3ccncc3)no2)cc1C | 1
COc1ccccc1NC(=O)c1ccccc1-c1nc(-c2ccc(Cl)cc2)no1 | 1
Cc1ccc(-c2noc(COc3ccc(Cl)cc3)n2)cc1 | 1
c1cc(-c2noc(C34CC5CC(CC(C5)C3)C4)n2)ccn1 | 1
Brc1ccc(-c2noc(CSc3ccccc3)n2)cc1 | 1
CC(Oc1ccccc1)c1nc(-c2cccnc2)no1 (stereo unspecified) | 1
Cc1cc(OCc2nc(-c3ccncc3)no2)ccc1Cl | 1
COc1ccc(-c2nnc(SCC(=O)N(C)c3ccccc3)o2)cc1 | 1
O=C(c1ccccc1-c1nc(-c2ccc(Cl)cc2)no1)N1CCCCC1 | 1
COc1cccc(OCc2nc(-c3cccc(C)c3)no2)c1 | 1
Cc1ccccc1CSc1nnc(-c2ccncc2)o1 | 1

SMILES | proportion of mobile C. elegans dauer larvae
O=C(Nc1ccccc1-c1nc(-c2cccnc2)no1)c1cccs1 | 1
Cc1cnnn1-c1ccc(-c2nc(-c3ccc(Cl)cc3)no2)cc1 | 1
O=C(CSc1nnc(-c2ccncc2)o1)Nc1cc(Cl)cc(Cl)c1 | 1
CCOc1cc(-c2nc(-c3cc4ccccc4nc3OC)no2)cc(OCC)c1OCC | 1
Cc1cccc(-c2noc(COc3ccc(C)c(C)c3)n2)c1 | 1
CCC(=O)Nc1ccccc1-c1nc(-c2cccnc2)no1 | 1
COc1cccc(NC(=O)c2ccccc2-c2nc(-c3ccccc3Cl)no2)c1 | 1
O=C(Nc1ccc(-c2noc(-c3ccc(F)cc3)n2)cc1)c1ccc(Br)o1 | 1
CCN(C(=O)CSc1nnc(-c2ccncc2)o1)c1ccccc1 | 1
Clc1ccc(OCc2nc(-c3ccc4c(c3)OCO4)no2)cc1 | 1
FC(F)(F)c1cccc(-c2noc(-c3cccs3)n2)c1 | 1
COc1cccc(CSc2nnc(-c3ccco3)n2C)c1 | 1
Cc1ccccc1-c1nnc(SCC(=O)Nc2cc(C(F)(F)F)ccc2N2CCOCC2)o1 | 1
Cc1ccc(-c2noc(CSc3nc4ccccc4[nH]3)n2)cc1 | 1
Cc1ccccc1OCc1nc(-c2ccc(NC(=O)c3ccc(Br)o3)cc2)no1 | 1
COc1ccc(-c2noc(COc3ccccc3)n2)cc1 | 1
CCc1cccc(CC)c1NC(=O)CSc1nnc(-c2ccccc2OC)o1 | 1
Cc1ccc(-c2nnc(SCc3c(C)cc(C)cc3C)o2)cc1 | 1
Clc1ccc(CSc2nnc(-c3ccccn3)o2)cc1 | 1
